Shown are actives, neighbours in structure and some others; about 11% of the full set was active somewhere.
HPGD inh – blocks human HPGD enzyme activity; purified HPGD, NADH fluorescence kinetic, PGE2 substrate; 150,000 tested, 4.3% active; Potency, µM, usual class: inhibitors; P15428
Target sequence (P15428 whole entry, looked up): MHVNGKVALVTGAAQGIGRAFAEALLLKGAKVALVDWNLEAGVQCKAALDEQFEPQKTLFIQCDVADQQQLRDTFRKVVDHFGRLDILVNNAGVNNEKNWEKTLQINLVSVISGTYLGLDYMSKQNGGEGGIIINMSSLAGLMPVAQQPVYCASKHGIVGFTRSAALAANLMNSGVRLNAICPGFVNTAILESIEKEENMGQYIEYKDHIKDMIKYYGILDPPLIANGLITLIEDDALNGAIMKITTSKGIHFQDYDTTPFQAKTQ
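NADH formation kinetics: reaction with 30 uM PGE2 and 1 mM NAD+ (final), 20 nM enzyme, Tris-HCl pH 8 with Tween 20, after 15 min compound preincubation at room temperature. Fluorescence change, last versus first of five reads.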
PNC inhibitor – inhibitors of perinucleolar compartment assembly; AID 2417; 140,000 tested, 3.1% active; PC3M PTB-GFP, PNC prevalence imaging, 16 h; stronger effect = lower value; activity change (PNC), negative = inhibition, % at 10 µM;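 active = readout at or below -70, meaning at least 70% loss of cells showing the perinucleolar compartment, a nuclear body marking cancer cells; inconclusive = readout between -30 and a set limit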
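Read-out is percentage of cells bearing a perinucleolar compartment, from automated 20x imaging of fixed, Hoechst-stained PC3M PTB-GFP cells. Cells were seeded 4 h, then exposed 16 h to compound (23 nl of library stock) in duplicate plates.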
ALDH1A1 block – ALDH1A1 (human) enzyme inhibition; Potency, µM (series often up to 75.3 µM), usual class: inhibitors; 220,000 tested, 7.3% active; Purified ALDH1A1, NADH fluorescence, propionaldehyde substrate; P00352
Hits are given with their value; 0 = inactive; ? = inconclusive; - = not tested or not shown; [ ] = remark or other dose. Unless noted, calls come from the whole dose curve; as a rule, active = well fitted inhibition curve with a large enough effect (not every such curve was filed as active); inconclusive = small, poorly fitted or top-dose-only effect, or another doubt; inactive = no such curve, though single readings can be large or run the other way.

SMILES	HPGD inh	PNC inhibitor	ALDH1A1 block
CCN(CC)S(=O)(=O)c1cnccc1N1CCN(c2cccc(Cl)c2)CC1	0	0	0
Cc1ccc(N/C=C2\C(=O)C3(C)CCC2C3(C)C)cc1C (stereo not drawn)	-	-	14.1µM
O=C(O)CCCCNS(=O)(=O)/C=C/c1ccccc1	-	-	0
N#CC(c1ccccc1)N(CCCCl)C(=O)c1ccc(Br)cc1 (stereo not drawn)	0	?	?
CN(CC(=O)Nc1ccc(F)cc1)C(=O)COc1ccc(C(=O)c2ccccc2)cc1	0	0	0
Cc1nn(-c2ccccc2)c(N)c1C1(O)C(=O)N(C(C)C)c2ccccc21 (stereo not drawn)	0	?	?
Cc1cc(NC(=O)CCSc2ccccc2)no1	-	-	0
CC(C)Oc1cccc(C(=O)NC(=S)NCc2cccnc2)c1	0	0	0
C[N+]1(CCC(=O)c2ccccc2)CCCCC1	32µM	0	1.3µM
Cc1ccc(N(CC(=O)NC(C)(C)C)C(=O)CS(=O)CC(=O)Nc2ccc(F)cc2)cc1 (stereo not drawn)	-	-	0
O=C(CNC(=O)c1ccc(S(=O)(=O)N2CCCC2)cc1)N/N=C/c1ccc(Cl)cc1Cl	0	0	0
CN1CCC[C@@H](CC2c3ccccc3Sc3ccccc32)C1	0	-	0
COc1cc(OC)cc(C(=O)NCC(=O)OCC(=O)C(C)(C)C)c1	0	0	0
CCS(=O)(=O)N1CCC(C(=O)c2ccc(Cl)cc2)CC1	0	0	0
O=C(/C=C/c1ccccc1)NCCCNC(=O)/C=C/c1ccccc1	-	-	0
CCOC(=O)C1CCN(C(c2cc3ccc(C)c(C)c3[nH]c2=O)c2nnnn2C2CCCCC2)CC1 (stereo not drawn)	0	0	20µM
CCCCCC1OC1C/C=C\C/C=C\C/C=C\CCCC(=O)O (stereo not drawn)	0	-	0
Cc1nn(C)cc1S(=O)(=O)NC1CCCC1	-	-	0
CC(Oc1ccc2c(-c3ccccc3)cc(=O)oc2c1)C(=O)O (stereo not drawn)	?	0	28µM
Cc1cc2oc(C(=O)Nc3ccc(S(N)(=O)=O)cc3)c(C)c2cc1Cl	-	-	0
CCn1c(C)cc(/C=C2/SC(=S)N(CC(=O)O)C2=O)c1C	-	-	0
C#CCOCCOCCOCCNc1nc(N2CCN(C(=O)C([C@@H](C)CC)n3cc(C(N)Cc4ccc(O)cc4)nn3)CC2)nc(N2CCN(C(=O)[C@H](CCC(=O)O)n3cc(C(N)CO)nn3)CC2)n1 (stereo partly drawn)	-	-	0
CC(C)(O)[C@@H]1CCC[N+]2(C)CCCC[C@H]12 (stereo partly drawn)	0	-	0
S=C(Nc1ccc(Cl)c(Cl)c1)N1CCOCC1	0	0	0
Cc1cccc(C)c1-n1c(C)nn(CC2CC2)c1=O	-	-	0
SMILES	HPGD inh	PNC inhibitor	ALDH1A1 block
COc1cc(C=O)ccc1OCc1ccc(Cl)nc1	-	-	5.01µM
CNC(=O)/C(C#N)=C\c1ccc(CNS(=O)(=O)c2ccccc2)o1	0	?	0
COc1ccc(O)c(-c2[nH]ncc2C(=O)c2ccccc2C)c1	0	0	13µM
O=C(c1ccc(-c2ccccc2)cc1)N1CCCC1	1.6µM	0	0
COc1ccc(CC(=O)OCC(=O)Nc2ccc3c(c2)OCO3)cc1	-	-	0
CCc1nc(NCc2ccc3c(c2)OCO3)c2oc3ccccc3c2n1	0	?	13µM
O=C(COc1ccc(Cl)cc1)NNC(=O)CSc1nncs1	-	-	0
COc1cc(OC)c(OC)cc1CN1CCN(Cc2cccn2C)CC1	0	?	?
Cc1ccc(C2Oc3ccccc3C3=C2C(c2cccs2)n2ncnc2N3)cc1 (stereo not drawn)	0	0	11.2µM
COc1cccc(C(=O)CN2CCC(NC(=O)NC3CCCCC3)CC2)c1	0	0	0
CC(C)N(C(=O)CSc1nnc(NC(=O)c2cccs2)s1)C(C)C	0	0	0
CC(NC1CCCCC1)C(=O)NN=C(c1ccccc1)c1ccccc1 (stereo not drawn)	-	-	3.5µM
Cc1cc(C)c(S(=O)(=O)Nc2ccc(O)cc2)cc1C	0	0	14µM
CC(=O)O[C@]1(C)CC[C@]23CC1C(C)(C)C2CC[C@@H]3C (stereo partly drawn)	0	-	0
CCCC(=O)Nc1ccc(NC(=O)c2ccco2)cn1	-	0	0
CCCC12CN3CCN(CC(C3)/C1=N\NC(=O)c1ccccc1N)C2	?	0	?
C=CCN1C(=O)/C(=C/c2ccc(N(C)C)cc2)S/C1=N\c1nnc(CC)s1	0	0	?
Cc1cccc(C(=O)NC(=S)N2CCc3ccccc3C2)c1	0	-82	?

Screening data (PubChem)
